# Screening results from PubChem.
# ANO1 block: mouse TMEM16A channel inhibition, primary screen. Q8BHY3. HEK293 TMEM16A/YFP iodide influx fluorescence, ionomycin. normalized B-score (activity score, 25-100; higher = stronger inhibition) at 10 µM. actives 1.2% (n = 310,000);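 active means ratio plate-corrected score three or more library SD toward inhibition, starting fluorescence score within five deviations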;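 further: score derived from kinetic fluorescence span divided by baseline fluorescence per well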
# NTR1 ag: agonists of human neurotensin receptor NTR1; P30989; NTR1-U2OS beta-arrestin-GFP spot imaging, agonist mode; activation, % at 20 µM; actives 0.17% (n = 330,000); AID 493036;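 active means activation at or above 40% of the spot to cytoplasm intensity ratio, with at least 20 cells analyzed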;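 further: 0% = DMSO without peptide and 100% = 100 nM NTR1 peptide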
# Target sequence (P30989 whole entry, looked up): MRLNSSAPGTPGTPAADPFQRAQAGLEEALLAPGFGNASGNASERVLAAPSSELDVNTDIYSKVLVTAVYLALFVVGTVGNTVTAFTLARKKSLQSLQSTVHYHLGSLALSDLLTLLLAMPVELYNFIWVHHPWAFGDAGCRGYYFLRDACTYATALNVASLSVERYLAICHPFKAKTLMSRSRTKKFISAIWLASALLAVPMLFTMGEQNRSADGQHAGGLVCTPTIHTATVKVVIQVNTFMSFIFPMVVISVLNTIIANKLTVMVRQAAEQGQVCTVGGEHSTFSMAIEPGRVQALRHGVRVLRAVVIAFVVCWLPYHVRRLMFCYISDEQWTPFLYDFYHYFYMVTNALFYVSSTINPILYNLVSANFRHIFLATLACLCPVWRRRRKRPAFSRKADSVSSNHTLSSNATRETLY
# MEKK2 WT-MEK5: raises or lowers MEK5 binding to wildtype human MEKK2 PB1 domain; Q9Y2U5; bead flow cytometry, Alexa488-MEK5 binding to MEKK2 WT; actives lie on both sides; binding response (% of control), % at 10 µM; AID 1531; actives 1.1% (n = 290,000); in the data active means binding response below about 67% or above about 130%
# MEKK3 PB1 HTS: raises or lowers MEK5 binding to the human MEKK3 PB1 domain | binding response (% of control), % at 10 µM | bead-based flow cytometry, Alexa488-MEK5 binding to MEKK3; actives lie on both sides; 0 = blocked by unlabeled MEK5, 100 = vehicle | actives 1.4% (n = 290,000) | AID 1529;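 active means binding response more than 3 SD above or below the average of its plate-row segment, actives on both sides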;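 further: Alexa488 bead fluorescence after subtracting the streptavidin-only scavenger bead signal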
# ANO1 activ: activates or potentiates the mouse TMEM16A chloride channel | HEK293 TMEM16A/YFP-H148Q/I152L, iodide quench fluorescence; stronger effect = lower value | B-score at 10 µM | actives 0.3% (n = 340,000) | AID 623877;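 active means fluorescence-ratio B-score plate-corrected deviation score at least 3 library SD below zero, with starting fluorescence score within 5 deviations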;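 further: channel opened by trigger with iodide after compound preincubation; score built on the fluorescence ratio of max minus min over baseline; more negative score means more quench and so TMEM16A activation or potentiation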
# MEKK2mut PB1 HTS: signal of MEK5 binding to mutant human MEKK2 PB1 domain. actives 0.35% (n = 290,000). percent response, % at 10 µM. bead flow cytometry, Alexa488-MEK5 binding to MEKK2 mutant; in the data active means percent response above about 24%, passing the limit was not always enough
# MEKK2wt confirm: raises or lowers MEK5 binding to wildtype human MEKK2, retest; shares compounds with MEKK3 PB1 HTS; bead flow cytometry, Alexa488-MEK5 binding to MEKK2 WT; actives lie on both sides; binding response (% of control), % at 10 µM; actives 2.4% (n = 5,900); in the data active means binding response below about 16% or above about 210%; inactive means in between
# MEKK2mut-MEK5: signal of MEK5 binding to mutant human MEKK2, retest; AID 1893; bead flow cytometry, Alexa488-MEK5 binding to MEKK2 mutant; actives 2% (n = 5,900); percent response, % at 10 µM; shares compounds with MEKK3 PB1 HTS; in the data active means percent response mostly above about 71%, no sharp cut-off; inactive means mostly below about 38%;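 further: higher means compound restores mutant binding toward wildtype level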
# MEKK3 confirm: confirmation of inhibitors of MEK5 binding to human MEKK3; actives 1.8% (n = 5,900); bead flow cytometry, Alexa488-MEK5 binding to MEKK3; stronger effect = lower value; AID 1894; binding response (% of control), % at 10 µM; shares compounds with MEKK3 PB1 HTS;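 active means binding response below 72% of control, or above a set upper limit, though filed actives all read lower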;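 further: 100% = DMSO only wells and 0% = binding blocked by excess unlabeled MEK5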
# Active calls of the source: *; i = inactive; / = no result given; [ ] = remark or other dose. Hits are enriched below; roughly 3.4% of the tested compounds scored in any of these assays.
SMILES,ANO1 block,NTR1 ag,MEKK2 WT-MEK5,MEKK3 PB1 HTS,ANO1 activ,MEKK2mut PB1 HTS,MEKK2wt confirm,MEKK2mut-MEK5,MEKK3 confirm
COc1ccc(-c2cc(C(=O)N/N=C(\C)c3cccnc3)c3ccccc3n2)cc1,i,-1,102,105,i,2,/,/,/
Cc1ccc2nc(N(CCCN(C)C)C(=O)COc3ccc(Cl)cc3)sc2c1,i,5,180*,109,i,44,149,25,100
Cc1[nH]c2ccccc2c1C(=O)CN1CCCCC1CCO (stereo unspecified),i,-1,63,44*[inhibitor],i,-24,114,7,105
O=C(NC1CCCCC1)c1ccc(S(=O)(=O)N2CCCC2)cc1,i,2,112,105,i,6,/,/,/
C[N+]1=C(/C=C/Nc2ccccc2Cl)C(C)(C)c2ccccc21,i,-1,105,108,i,5,/,/,/
COc1ccc(CN(C)CC2CCCN(CCc3ccc(F)cc3)C2)cc1OC (stereo unspecified),i,0,121,105,i,14,/,/,/
CC1Sc2ccc(S(=O)(=O)N3CCC(C(=O)N4CCN(C)CC4)CC3)cc2NC1=O (stereo unspecified),i,-1,102,100,i,-1,/,/,/
CCN1/C(=C/C(C)=C/c2sc3ccccc3[n+]2CC)Sc2ccccc21,i,-2,1.0*[inhibitor],25*[inhibitor],i,-46,2.0*[inhibitor],-39,44*
Cc1ccccc1/C=N/Nc1nc2ccccc2[nH]1,i,1,104,99,i,-13,/,/,/
O=C(N/N=C/c1c(O)n(-c2ccccc2Cl)c(=O)c2ccccc12)C1COc2ccccc2O1 (stereo unspecified),i,4,103,137*,i,0,100,-1,102
COC(=O)c1c(C)oc(C)c1S(=O)(=O)N1CCCCC1,i,0,102,108,i,6,/,/,/
Cc1cccc(NC(=O)CN2C(=O)N/C(=C\c3ccc(-c4cccc(C(=O)O)c4)o3)C2=O)c1,i,-1,52*[inhibitor],70*[inhibitor],i,-31,105,8,109
Cn1c(=O)c2c(nc(NCC3CCCC(CN)C3)n2Cc2ccc(Cl)cc2Cl)n(C)c1=O (stereo unspecified),i,0,141*,104,i,30*,185,48,109
CS(=O)(=O)C1=NSC2=NC(=O)/C(=C\c3cccn3-c3ccccc3Cl)C(=N)N21,i,2,114,115,i,0,/,/,/
COc1cc(OC)cc(C(=O)NCC(=O)N2CCC(C)CC2)c1,i,0,105,111,i,4,/,/,/
Cc1ccc(NC(=O)c2cc3c(s2)CCCC3)cc1S(=O)(=O)Nc1ccccc1Cl,i,2,111,133*,i,1,95,-5,102
O=C(NNC(=O)c1cccs1)c1ccc(Cl)c(Cl)c1,i,2,109,149*,i,2,97,-2,97
COC(=O)c1c(C)oc(C)c1S(=O)(=O)Nc1ccccc1,i,0,130,132*,i,24,98,-2,102
CCOc1ccccc1NC(=O)COC(=O)CSc1ccc(Cl)cc1,i,-2,96,100,i,-1,/,/,/
COc1ccc(CNCC(O)(c2ccccc2)c2ccc(Cl)cc2)cc1 (stereo unspecified),i,6,122,105,i,6,/,/,/
COc1ccc(CC(=O)OCC(=O)NCc2ccccc2Cl)cc1,i,-1,136,151*,i,5,107,4,105
COCC(COS(N)(=O)=O)C(C)C (stereo unspecified),i,0,95,99,i,-5,/,/,/
C=CCNC(=O)c1c(Cl)nc(C)c([N+](=O)[O-])c1C,i,2,112,155*,i,2,97,-1,100
